Our source for the Potency, activation and activity change, negative = inhibition values is PubChem BioAssay (NCATS).

Experiment [1] addresses Rap guanine nucleotide exchange factor 3 (Homo sapiens) (UniProt O95398). As to the kind of experiment: Confirmatory qHTS for antagonist of cAMP-regulated guanine nucleotide exchange factor 3 (EPAC1) (AID 1645880). Further: nearly all actives have a fitted effect of over 55% in size. Further: potency means the concentration at half of the fitted maximal effect.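 On activity, negative = inhibition: plate controls were DMSO only for no effect and full effect of the ATA control for full effect.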 The conditions noted are these: EPAC1 Rap1B-BODIPY-GDP exchange, fluorescence; activity, negative = inhibition: at 115 µM (top of the series). In outline:
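Released BODIPY-GDP fluoresces less than Rap1-bound BODIPY-GDP; the signal is followed at 480/540 nm at 5-min intervals over 30 min, after 5 min at room temperature. Reactions contain 100 nM EPAC1, 250 nM RAP1B-BODIPY-GDP and 50 uM GDP; results are normalized to ATA and DMSO.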

The target is the same in experiment [2]. As to the kind of experiment: Confirmatory qHTS for agonist of cAMP-regulated guanine nucleotide exchange factor 3 (EPAC1) (AID 1645881). Further: nearly all actives have a fitted effect of over 75% in size. Further: potency means the concentration at half of the fitted maximal effect.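 On activation: EPAC1 catalysed release of BODIPY-GDP from Rap1B seen as fluorescence loss; 100% = effect of cAMP agonist control.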
Experiment [3] has as its target Rap guanine nucleotide exchange factor 4 (Homo sapiens) (UniProt Q8WZA2). As to the kind of experiment: Confirmatory qHTS for agonist of cAMP-regulated guanine nucleotide exchange factor 4 (EPAC2) (AID 1645884).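 Further: nucleotide exchange releases bodipy-GDP from Rap1 and this lowers its fluorescence; nearly all actives have a fitted effect of over 65% in size.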 Further: potency means the concentration at half of the fitted maximal effect. On activation: on the % scale 0 is the no-effect control and ±100 the full control effect.
Experiment [4] has the same target. The experiment in a line: Confirmatory qHTS for antagonist of cAMP-regulated guanine nucleotide exchange factor 4 (EPAC2) (AID 1645885). Further: nearly all actives have a fitted effect of over 25% in size. Further: potency means the concentration at half of the fitted maximal effect. On activity change, negative = inhibition: on the % scale 0 is the no-effect control and ±100 the full control effect.
The target in experiment [5] is Rap guanine nucleotide exchange factor 3 (Homo sapiens) (UniProt O95398). As to the kind of experiment: Counterscreen qHTS for antagonist of cAMP-regulated guanine nucleotide exchange factor 3 (EPAC1) (AID 1645888). Further: % of control where 0% means no effect. In outline:
(§1)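 Measured: fluorescence of BODIPY-GDP bound to Rap1B, which falls as exchange proceeds. Conditions include 50 uM competing GDP, 5 and 30 min reads, and a later cAMP challenge for antagonist detection.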

Experiment [6] has the same target. The experiment in a line: Counterscreen qHTS for agonist of cAMP-regulated guanine nucleotide exchange factor 3 (EPAC1) (AID 1645889). Further: nearly all actives have a fitted effect of over 40% in size. Further: potency means the concentration at half of the fitted maximal effect. On activation: % of control where 0% means no effect. In outline: as §1

Records with an inconclusive call do not appear. A number with no mark means an inactive call. Calls of active or inactive are those of the source. The call rests on the fitted dose curve; in most records, active means well fitted curve in the direction sought with a large enough effect; inconclusive means small, poorly fitted or top-dose-only effect, or another doubt; inactive means no such curve, though single readings can be large; an effect the other way counts as inactive or inconclusive.

Sequence of Rap guanine nucleotide exchange factor 3 (Homo sapiens) (O95398 whole entry, looked up): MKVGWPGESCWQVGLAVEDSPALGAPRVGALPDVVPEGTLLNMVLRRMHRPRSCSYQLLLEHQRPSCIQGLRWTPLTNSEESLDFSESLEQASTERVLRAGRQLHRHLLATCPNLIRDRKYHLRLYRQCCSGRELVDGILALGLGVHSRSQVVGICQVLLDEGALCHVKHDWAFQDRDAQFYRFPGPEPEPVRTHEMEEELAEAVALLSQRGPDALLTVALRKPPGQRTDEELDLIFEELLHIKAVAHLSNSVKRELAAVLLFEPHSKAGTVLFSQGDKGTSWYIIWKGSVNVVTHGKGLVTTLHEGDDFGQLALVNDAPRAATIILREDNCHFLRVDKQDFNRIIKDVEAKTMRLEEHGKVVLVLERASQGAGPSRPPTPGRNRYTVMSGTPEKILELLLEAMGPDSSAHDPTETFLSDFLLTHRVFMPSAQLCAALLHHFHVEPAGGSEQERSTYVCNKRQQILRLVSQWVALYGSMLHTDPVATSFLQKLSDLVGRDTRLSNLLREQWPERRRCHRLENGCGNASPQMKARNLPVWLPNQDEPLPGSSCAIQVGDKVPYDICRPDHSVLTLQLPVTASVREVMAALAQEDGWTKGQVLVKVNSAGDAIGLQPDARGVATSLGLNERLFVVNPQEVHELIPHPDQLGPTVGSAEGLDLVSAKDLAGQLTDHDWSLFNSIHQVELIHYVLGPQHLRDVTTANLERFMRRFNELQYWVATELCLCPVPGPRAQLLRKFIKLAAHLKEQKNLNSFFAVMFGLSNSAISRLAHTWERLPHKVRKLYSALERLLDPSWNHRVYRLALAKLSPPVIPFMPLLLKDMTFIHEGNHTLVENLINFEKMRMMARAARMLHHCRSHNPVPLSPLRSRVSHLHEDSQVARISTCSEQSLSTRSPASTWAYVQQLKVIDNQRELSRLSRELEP
Sequence of Rap guanine nucleotide exchange factor 4 (Homo sapiens) (Q8WZA2 whole entry, looked up): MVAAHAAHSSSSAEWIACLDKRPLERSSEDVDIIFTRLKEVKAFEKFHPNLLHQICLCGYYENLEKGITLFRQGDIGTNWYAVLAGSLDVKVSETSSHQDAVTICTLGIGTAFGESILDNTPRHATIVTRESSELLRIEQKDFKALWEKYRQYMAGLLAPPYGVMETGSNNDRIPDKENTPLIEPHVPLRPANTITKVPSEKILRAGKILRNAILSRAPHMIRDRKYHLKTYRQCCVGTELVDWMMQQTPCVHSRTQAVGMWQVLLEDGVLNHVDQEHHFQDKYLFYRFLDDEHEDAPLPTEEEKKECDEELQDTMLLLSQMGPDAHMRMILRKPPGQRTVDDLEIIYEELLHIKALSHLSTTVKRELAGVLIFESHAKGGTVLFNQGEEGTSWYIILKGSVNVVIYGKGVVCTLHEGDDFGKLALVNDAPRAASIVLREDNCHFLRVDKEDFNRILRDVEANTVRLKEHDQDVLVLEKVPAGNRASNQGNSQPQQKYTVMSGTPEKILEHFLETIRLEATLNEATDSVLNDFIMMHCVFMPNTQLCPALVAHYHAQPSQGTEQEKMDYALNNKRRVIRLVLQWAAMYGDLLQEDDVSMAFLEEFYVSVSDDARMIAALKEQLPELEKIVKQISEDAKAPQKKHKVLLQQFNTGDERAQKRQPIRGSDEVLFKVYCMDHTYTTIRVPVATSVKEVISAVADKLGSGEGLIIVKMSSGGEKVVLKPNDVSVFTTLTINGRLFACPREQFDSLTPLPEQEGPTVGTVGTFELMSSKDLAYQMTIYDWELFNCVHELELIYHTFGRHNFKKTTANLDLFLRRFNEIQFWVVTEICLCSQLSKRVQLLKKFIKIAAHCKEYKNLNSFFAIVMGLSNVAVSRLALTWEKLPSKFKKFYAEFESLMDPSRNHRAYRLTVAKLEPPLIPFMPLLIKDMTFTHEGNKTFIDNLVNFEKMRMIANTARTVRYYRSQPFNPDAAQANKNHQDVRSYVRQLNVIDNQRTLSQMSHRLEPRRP

As for `Cc1cccc(S(=O)(=O)NC(=O)C2(C)CCN2C(=O)Cc2cc(F)ccc2F)c1` (stereo not given), the Potency result in experiment [1], in experiment [2] and in experiment [4] was “inactive” throughout. In addition, the activation in experiment [3] was 11.8% [at 17.1 µM, percent relative to cAMP agonist control]; in experiment [6], -2.2% [at 30.8 µM]. Besides, the activity change, negative = inhibition in experiment [5] is 9.86% [at 30.8 µM].
For the compound `O=C(Nc1ncccc1O)c1ccc2c(c1)OCCO2`, the Potency entry in experiment [1], in experiment [2] and in experiment [4] was “inactive” each time. The activation in experiment [3] is 2.78% [at 17.1 µM, percent relative to cAMP agonist control]; in experiment [6] it was 22.4% [at 30.8 µM]. In addition, the activity change, negative = inhibition in experiment [5] was 6.79% [at 30.8 µM].
For `CCOC(=O)C1CCCN(C(=O)C2(c3ccc(Cl)cc3)CCCC2)CC1` (stereo not given), the Potency entry in experiment [1], in experiment [2], in experiment [3], in experiment [4], in experiment [5] and in experiment [6] was “inactive” throughout.
`Cc1ccc(S(=O)(=O)NN2C(=O)/C(=C/c3cccnc3)SC2=S)cc1`: the Potency in experiment [1] was 42.6 µM (active). Besides, the Potency entry in experiment [2], in experiment [3], in experiment [4], in experiment [5] and in experiment [6] was “inactive” in each case.
For `O=C1NC(=S)S/C1=C\c1coc2ccc(O)cc2c1=O`, the Potency in experiment [1] is 39.8 µM (active). In addition, the Potency entry in experiment [2] and in experiment [4] was “inactive” throughout. In addition, the activation in experiment [3] is 11% [at 17.1 µM, percent relative to cAMP agonist control]; in experiment [6] it was -0.252% [at 30.8 µM]. Besides, in experiment [5], the activity change, negative = inhibition was -13.4% [at 30.8 µM].
Regarding `COC(=O)[C@@H](NC(=O)Nc1ccc2c(c1)OCCO2)C(C)C`, the Potency result in experiment [1], in experiment [2], in experiment [3], in experiment [4], in experiment [5] and in experiment [6] was “inactive” throughout.
As to `Cc1ccc(S(=O)(=O)N2CC(C(=O)O)=CC[C@H]2c2ccc(Cl)cc2)cc1`, the Potency entry in experiment [1], in experiment [2], in experiment [3], in experiment [4], in experiment [5] and in experiment [6] was “inactive” each time.
Regarding `CCOC(=O)c1sc2nc(NC(=O)COc3ccccc3)sc2c1C`, the Potency entry in experiment [1], in experiment [2] and in experiment [4] was “inactive” throughout. Also, the activation in experiment [3] was 1.9% [at 17.1 µM, percent relative to cAMP agonist control]; in experiment [6] it was 25% [at 30.8 µM]. For the same compound, in experiment [5], the activity change, negative = inhibition is -6.87% [at 30.8 µM].
Consider `CCN(CC)c1nc2ccccc2n(Cc2cccc(OC)c2)c1=O`, for which the Potency result in experiment [1], in experiment [2], in experiment [3], in experiment [4], in experiment [5] and in experiment [6] was “inactive” throughout.
As to `CN(CC(=O)Nc1ccccc1Sc1ccccc1)C1CCCCC1`, the Potency entry in experiment [1], in experiment [2], in experiment [3], in experiment [4], in experiment [5] and in experiment [6] was “inactive” throughout.
For `COc1ccc([C@@H]2[C@@H]3C(=O)N(C(C)(C)C)C(=O)[C@@H]3[C@]3(Cc4ccccc4)C(=O)N(c4cccc(Br)c4)C(=O)N23)cc1`, the Potency entry in experiment [1], in experiment [2] and in experiment [4] was “inactive” each time. The activation in experiment [3] is 2.72% [at 17.1 µM, percent relative to cAMP agonist control]; in experiment [6], 10.3% [at 30.8 µM]. In addition, in experiment [5], the activity change, negative = inhibition was -15.9% [at 30.8 µM].
For `O=C(O)CN1C(=O)/C(=C\c2cc(Br)ccc2OCc2ccc(Cl)cc2)SC1=S`, the Potency in experiment [1] is 30.1 µM (active); in experiment [4] it was 47.8 µM (active). In addition, the Potency result in experiment [2], in experiment [3], in experiment [5] and in experiment [6] was “inactive” each time.
Take `N#C/C(=C\C1=C(N2CCOCC2)C(=C/c2cccc([N+](=O)[O-])c2)/CC1)C(=O)Nc1ccccc1F`: the Potency in experiment [1] is 47.8 µM (active). For the same compound, the Potency result in experiment [2], in experiment [3], in experiment [4], in experiment [5] and in experiment [6] was “inactive” in each case.
As to `O=C(NC1CCC(O)CC1)c1ccc(S(=O)(=O)NCc2ccco2)cc1` (stereo not given), the Potency entry in experiment [1], in experiment [2], in experiment [3], in experiment [4], in experiment [5] and in experiment [6] was “inactive” each time.
On to `CN1/C(=C\C=C2/SC(=S)N(CC(=O)O)C2=O)C(C)(C)c2ccccc21`, for which the Potency result in experiment [1] and in experiment [4] was “inactive” in each case. In addition, the values for the Potency in experiment [2], in experiment [3] and in experiment [6] were 44.7 µM (active), 7.94 µM (active) and 10 µM (active), respectively. Besides, the activity change, negative = inhibition in experiment [5] was 286% [at 30.8 µM].
With `CCN(CC)c1ccc2cc(C(C)=O)c(=O)oc2c1`, the Potency result in experiment [1], in experiment [4] and in experiment [5] was “inactive” each time. In addition, the Potency in experiment [2] was 89.1 µM (active); in experiment [3], 100 µM (active); in experiment [6], 50.1 µM (active).
With `Cc1ccc(C(=O)Nc2ccccc2[N+](=O)[O-])cc1S(=O)(=O)N1CCOCC1`, the Potency entry in experiment [1], in experiment [2], in experiment [3], in experiment [4], in experiment [5] and in experiment [6] was “inactive” in each case.
For the compound `C=CCOc1ccc(C2N3CC4(CC)CN2CC(CC)(C3)C4=O)cc1` (stereo not given), the Potency entry in experiment [1], in experiment [2] and in experiment [4] was “inactive” each time. The activation was 6.19% [at 17.1 µM, percent relative to cAMP agonist control] in experiment [3] and 36.6% [at 30.8 µM] in experiment [6]. Besides, the activity change, negative = inhibition in experiment [5] was -3.19% [at 30.8 µM].
As to `O=C(NN1C(=O)/C(=C\c2ccc(O)c([N+](=O)[O-])c2)SC1=S)c1ccccc1Cl`, the Potency in experiment [1] is 50.1 µM (active). Moreover, the Potency entry in experiment [2] and in experiment [4] was “inactive” in each case. Besides, the activation in experiment [3] was -1.95% [at 17.1 µM, percent relative to cAMP agonist control]; in experiment [6] it was 0.476% [at 30.8 µM]. In addition, the activity change, negative = inhibition in experiment [5] is -8.56% [at 30.8 µM].
`COC(=O)c1cc2sc(C)cc2n1Cc1ccc(F)cc1Cl`: the Potency result in experiment [1], in experiment [2], in experiment [3], in experiment [4], in experiment [5] and in experiment [6] was “inactive” throughout.
